Measured values as given in PubChem BioAssay.
Active and inactive are the calls of the source. Unless noted, the rule behind the calls is not given here.

What was measured:
[1] = system: Wnt5a (protein binding on small-molecule microarray); experiment: Wnt5a binders on small-molecule microarray, primary screen, biophysical, 635/667 nm fluorescence (AID 1142); conditions: 635 nm fluorescence, higher = more signal;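 note: fluorescence read at 667 nm with signal to noise per printed feature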
[2] = cell viability in Huh7 cells, primary screen, cytotoxicity control for HCV replication inhibitor project, CellTiter-Glo luminescence, basal, 48 h (AID 1143); conditions: Huh7 HCV replicon, higher = more signal, called active from +8 up or from −8 down;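 note: Huh7 hepatoma cells carrying a hepatitis C replication reporter with no stimulus; test concentration not given here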
[3] = P. aeruginosa biofilm formation inhibitors, primary screen, PAO1 strain, BacTiter-Glo luminescence, LB-PBS (AID 1144); conditions: 12 h, higher = more signal
[4] = CREB reporter modulators without forskolin, primary screen, cell-based, PC12, CRE-LacZ reporter, unstimulated (AID 1145); conditions: no forskolin, luminescence, 4.5 h, higher = more signal, called active from +8 up or from −8 down
[5] = CREB reporter modulators under forskolin, primary screen, cell-based, PC12, CRE-LacZ reporter, forskolin-stimulated (AID 1146); conditions: luminescence, 4.5 h, higher = more signal, called active from +8 up or from −8 down;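 note: PC12 cells with 6xCRE LacZ reporter stimulated by forskolin 10 µM; beta-galactosidase reporter signal reflecting CREB driven transcription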
[6] = target: Streptavidin (Streptomyces avidinii) (UniProt P22629); experiment: streptavidin binders on small-molecule microarray, primary screen, artefact control for SMM compound annotation, biophysical, 635/667 nm fluorescence (AID 1147); conditions: streptavidin binding, higher = more signal;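 note: signal reflects streptavidin binding to arrayed compounds as a control protein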
Chain of Streptavidin (Streptomyces avidinii) (P22629 whole entry, looked up): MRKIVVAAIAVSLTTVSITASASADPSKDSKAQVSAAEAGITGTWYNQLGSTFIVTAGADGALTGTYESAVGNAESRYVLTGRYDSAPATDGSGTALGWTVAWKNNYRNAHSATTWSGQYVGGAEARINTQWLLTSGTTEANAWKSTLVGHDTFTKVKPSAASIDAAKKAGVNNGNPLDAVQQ

[7] = small-molecule binders of probe aInhba, primary screen, biochemical, small-molecule microarray, 635/667 nm fluorescence (AID 1148); conditions: higher = more signal;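 note: score merges 667nm spot fluorescence with signal-to-noise for antibody binding to printed compounds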
Torsin-1A (Homo sapiens) [8] = target: Torsin-1A (Homo sapiens) (UniProt O14656); experiment: torsin A binders from cell lysate, primary screen, small-molecule microarray, wild-type, 635/667 nm (AID 1149); conditions: COS7 hTOR1A-WT lysate, 635 nm fluorescence, higher = more signal
Chain of Torsin-1A (Homo sapiens) (O14656 whole entry, looked up): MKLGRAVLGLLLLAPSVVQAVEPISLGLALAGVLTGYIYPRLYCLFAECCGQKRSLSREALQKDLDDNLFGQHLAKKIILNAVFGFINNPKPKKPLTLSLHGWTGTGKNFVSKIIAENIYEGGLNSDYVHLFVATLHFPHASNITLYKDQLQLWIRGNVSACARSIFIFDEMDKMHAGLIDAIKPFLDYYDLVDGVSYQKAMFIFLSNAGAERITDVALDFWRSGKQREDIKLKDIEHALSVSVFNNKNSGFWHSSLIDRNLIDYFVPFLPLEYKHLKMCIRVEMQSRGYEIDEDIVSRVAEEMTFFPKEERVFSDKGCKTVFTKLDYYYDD

Torsin-1A (Homo sapiens) [9] = target: Torsin-1A (Homo sapiens) (UniProt O14656); experiment: small-molecule binders of mutant TOR1A in lysate, primary screen, cell lysate, small-molecule microarray, COS7 lysate, 635/667 nm fluorescence (AID 1150); conditions: COS7 hTOR1A mutant lysate, 635 nm fluorescence, higher = more signal;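 note: score pools 667 nm emission and signal to noise measuring lysate protein binding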
[10] = system: Sonic hedgehog protein (Shh); experiment: small-molecule binders of Shh protein, primary screen, biochemical, small-molecule microarray, 635/667 nm fluorescence (AID 1151); conditions: small-molecule microarray binding, 635 nm fluorescence; higher = more signal;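 note: Shh protein binding to compounds spotted on small-molecule microarray slides; score combines spot fluorescence intensity with signal-to-noise across triplicate slides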
[11] = E. coli DRC41 culture turbidity changes, primary screen, E. coli filamentation inducer project, strain DRC41, OD650, 48 h (AID 1152);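 note: E. coli MC1000 strain DRC41 lacking acrAB efflux pump and sulA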; conditions: E. coli DRC41 (acrAB sulA), higher = more signal, called active from +8 up or from −8 down
[12] = small-molecule binders of probe aLefty1, primary screen, biochemical, small-molecule microarray, 635/667 nm fluorescence (AID 1153); conditions: higher = more signal;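 note: score merges spot fluorescence with signal-to-noise ratio from the scanned slide images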
[13] = PSAC antagonists in infected red cells, primary screen, cell-based, P. falciparum Indochina, OD700, 1 h (AID 1154); conditions: P. falciparum Indochina infected RBC osmotic lysis, higher = more signal, called active from +8 up or from −8 down
[14] = PSAC antagonists in infected red cells, primary screen, cell-based, P. falciparum Indochina, OD700, 2 h (AID 1155);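 note: lysis reports solute entry through the parasite surface anion channel PSAC; channel blockers reduce lysis of infected cells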; conditions: P. falciparum Indochina infected erythrocytes, osmotic lysis OD700; higher = more signal, called active from +8 up or from −8 down
[15] = osmotic lysis modulators in infected erythrocytes, primary screen, PSAC antagonist project, cell-based, P. falciparum Indochina, OD700, 3 h (AID 1156); conditions: higher = more signal, called active from +8 up or from −8 down
[16] = PSAC antagonists in infected red cells, primary screen, cell-based, P. falciparum Indochina, OD700, 18 h (AID 1157); conditions: P. falciparum Indochina infected erythrocytes, osmotic lysis OD700, 18 h; higher = more signal, called active from +8 up or from −8 down
[17] = modulators of S6 phosphorylation in cells, primary screen, cell-based, A549, cytoblot, luminescence, serum-stimulated (AID 1158); conditions: A549 phospho-S6 cytoblot, 5 h, higher = more signal;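 note: serum-stimulated A549 lung adenocarcinoma cells; signal is phosphorylated S6 detected by cytoblot immunostaining with HRP secondary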
[18] = target: NADPH oxidase 2 (Homo sapiens) (UniProt P04839); experiment: NOX2-dependent H2O2 signal modulators, primary screen, NOX inhibitor project, cell-based, HEK293-NOX2, PMA-stimulated, Amplex Red fluorescence (AID 1159); conditions: 45 min, higher = more signal, called active from +8 up or from −8 down; note: test concentration not given here
Chain of NADPH oxidase 2 (Homo sapiens) (P04839 whole entry, looked up): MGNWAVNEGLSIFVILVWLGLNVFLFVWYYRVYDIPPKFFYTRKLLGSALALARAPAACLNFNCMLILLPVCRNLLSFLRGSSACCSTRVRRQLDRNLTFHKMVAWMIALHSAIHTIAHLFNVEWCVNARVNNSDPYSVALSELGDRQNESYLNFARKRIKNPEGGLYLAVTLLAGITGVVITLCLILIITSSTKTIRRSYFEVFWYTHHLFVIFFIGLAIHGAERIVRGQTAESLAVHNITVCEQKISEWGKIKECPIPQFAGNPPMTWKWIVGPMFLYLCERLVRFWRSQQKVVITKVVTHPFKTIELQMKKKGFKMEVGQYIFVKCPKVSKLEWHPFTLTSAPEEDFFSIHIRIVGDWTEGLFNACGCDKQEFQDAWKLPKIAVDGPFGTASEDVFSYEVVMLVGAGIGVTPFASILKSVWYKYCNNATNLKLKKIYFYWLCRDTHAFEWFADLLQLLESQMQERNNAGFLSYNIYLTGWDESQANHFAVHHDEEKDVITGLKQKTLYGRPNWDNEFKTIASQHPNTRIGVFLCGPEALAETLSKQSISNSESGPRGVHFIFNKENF

[19] = target: NADPH oxidase 4 (Homo sapiens) (UniProt Q9NPH5); experiment: NOX4-dependent H2O2 signal modulators, primary screen, NOX inhibitor project, cell-based, HEK293-NOX4, tetracycline-induced, Amplex Red fluorescence (AID 1160); conditions: 45 min, higher = more signal, called active from +8 up or from −8 down
Chain of NADPH oxidase 4 (Homo sapiens) (Q9NPH5 whole entry, looked up): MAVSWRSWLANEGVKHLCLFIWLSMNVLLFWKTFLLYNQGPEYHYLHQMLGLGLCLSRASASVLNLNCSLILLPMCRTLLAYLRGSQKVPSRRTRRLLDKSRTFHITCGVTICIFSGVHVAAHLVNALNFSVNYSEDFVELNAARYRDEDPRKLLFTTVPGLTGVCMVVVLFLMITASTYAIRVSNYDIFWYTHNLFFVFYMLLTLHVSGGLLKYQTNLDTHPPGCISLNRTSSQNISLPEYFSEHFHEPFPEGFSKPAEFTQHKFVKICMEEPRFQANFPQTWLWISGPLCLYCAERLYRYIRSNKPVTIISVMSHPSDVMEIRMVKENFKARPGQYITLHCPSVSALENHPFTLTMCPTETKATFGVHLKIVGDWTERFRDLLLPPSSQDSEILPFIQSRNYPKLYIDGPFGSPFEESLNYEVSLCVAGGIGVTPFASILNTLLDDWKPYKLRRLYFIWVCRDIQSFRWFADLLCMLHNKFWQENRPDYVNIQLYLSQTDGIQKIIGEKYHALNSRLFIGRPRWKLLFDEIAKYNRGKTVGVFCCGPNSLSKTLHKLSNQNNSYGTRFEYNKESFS

[20] = target: NADPH oxidase 5 (Homo sapiens) (UniProt Q96PH1); experiment: NOX5-dependent H2O2 signal modulators, primary screen, NOX inhibitor project, cell-based, HEK293-NOX5, Amplex Red fluorescence (AID 1161); conditions: HEK293-NOX5, ionomycin, 45 min, higher = more signal
Chain of NADPH oxidase 5 (Homo sapiens) (Q96PH1 whole entry, looked up): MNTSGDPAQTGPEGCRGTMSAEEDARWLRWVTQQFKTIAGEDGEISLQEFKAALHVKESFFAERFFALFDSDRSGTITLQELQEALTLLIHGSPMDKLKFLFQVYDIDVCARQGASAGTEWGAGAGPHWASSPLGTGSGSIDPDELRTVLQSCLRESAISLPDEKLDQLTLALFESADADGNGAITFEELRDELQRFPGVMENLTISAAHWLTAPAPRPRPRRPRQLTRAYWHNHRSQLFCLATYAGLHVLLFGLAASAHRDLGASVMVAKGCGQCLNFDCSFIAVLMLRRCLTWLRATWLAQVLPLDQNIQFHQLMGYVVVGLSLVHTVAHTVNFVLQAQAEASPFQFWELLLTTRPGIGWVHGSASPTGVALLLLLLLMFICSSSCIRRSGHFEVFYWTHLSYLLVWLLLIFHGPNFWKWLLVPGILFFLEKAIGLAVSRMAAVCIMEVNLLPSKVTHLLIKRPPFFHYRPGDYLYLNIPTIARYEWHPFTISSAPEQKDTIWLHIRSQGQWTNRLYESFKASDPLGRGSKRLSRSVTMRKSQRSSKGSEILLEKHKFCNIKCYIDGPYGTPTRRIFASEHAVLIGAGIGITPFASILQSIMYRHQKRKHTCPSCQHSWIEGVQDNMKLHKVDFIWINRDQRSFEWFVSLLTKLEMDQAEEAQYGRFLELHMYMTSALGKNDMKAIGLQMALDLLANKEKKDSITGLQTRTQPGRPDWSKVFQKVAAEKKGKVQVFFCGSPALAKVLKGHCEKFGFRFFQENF

Row | SMILES | composite z-score [1] | z-score [2] | z-score [3] | z-score [4] | z-score [5] | composite z-score [6] | composite z-score [7] | composite z-score (Torsin-1A (Homo sapiens) [8]) | composite z-score (Torsin-1A (Homo sapiens) [9]) | composite z-score [10] | z-score [11] | composite z-score [12] | z-score [13] | z-score [14] | z-score [15] | z-score [16] | z-score [17] | z-score [18] | z-score [19] | z-score [20]
1 | CC(C)CON=C1C[C@@H](O)[C@@H](O)[C@@H]2[C@@H]3C(=O)N(c4ccc(F)cc4F)C(=O)[C@@H]3CC[C@@H]12 | -0.0608 | -3.38 (inactive) | -0.419 (inactive) | 0.151 (inactive) | 0.391 (inactive) | 0.744 | -0.0719 | 1.29 | 0.218 | 0.583 | -0.177 (inactive) | -0.0984 | 1.3 (inactive) | -0.913 (inactive) | -0.116 (inactive) | -2.29 (inactive) | -0.164 | -1.11 (inactive) | -1.87 (inactive) | -3.22
2 | O=C1[C@H]2[C@H]3[C@H](O)[C@H](O)CC(=NO[C@@H]4O[C@H](CO)[C@@H](O)[C@H](O)[C@H]4O)[C@H]3CC[C@H]2C(=O)N1C[C@@H]1CCCO1 | 0.16 | 0.297 (inactive) | 0.261 (inactive) | -0.477 (inactive) | -0.105 (inactive) | 0.253 | -0.159 | 0.288 | 0.952 | -0.167 | 0.819 (inactive) | -0.0054 | 0.651 (inactive) | 0.544 (inactive) | 0.0197 (inactive) | 0.353 (inactive) | -0.164 | -2.4 (inactive) | 0.513 (inactive) | 0.488
3 | CC(C)=NO[C@@H](C)c1cn([C@H](CO)Cc2ccccc2)nn1 | 0.0949 | -0.172 (inactive) | -0.643 (inactive) | 0.573 (inactive) | -0.537 (inactive) | 0.561 | -0.0681 | 0.818 | 0.39 | 0.469 | -1.99 (inactive) | 0.423 | -0.407 (inactive) | -1.7 (inactive) | -0.222 (inactive) | -1.75 (inactive) | 1.54 | -0.689 (inactive) | 0.0692 (inactive) | 0.628
4 | CO[C@@H]1[C@H](O)CO[C@H]1C=Cc1ccccc1 | -0.174 | -0.536 (inactive) | 0.165 (inactive) | -0.164 (inactive) | -0.43 (inactive) | -0.223 | -0.182 | -0.518 | 0.0143 | -0.0147 | -0.0624 (inactive) | -0.0559 | 2.7 (inactive) | 0.178 (inactive) | 0.837 (inactive) | -0.0932 (inactive) | 0.722 | -0.403 (inactive) | -0.898 (inactive) | 1.23
5 | CC(=O)OC[C@H]1O[C@H](CC=NOC[C@@H](O)[C@H]2O[C@@H]3OC(C)(C)O[C@@H]3[C@H]2O)C=C[C@@H]1OC(C)=O | 0.0795 | 0.165 (inactive) | -0.0289 (inactive) | -1.3 (inactive) | -0.521 (inactive) | 0.168 | -0.152 | -0.197 | 0.071 | -0.0919 | -1.11 (inactive) | 0.145 | 0.466 (inactive) | 0.274 (inactive) | 0.0662 (inactive) | 0.466 (inactive) | -0.549 | -0.462 (inactive) | 0.136 (inactive) | -0.515
6 | C[C@H]1CC[C@H]2C(=O)N[C@H](Cc3ccccc3)C(=O)N2[C@@H]1c1ccccc1 | 0.132 | 0.21 (inactive) | 0.108 (inactive) | -0.072 (inactive) | 0.901 (inactive) | 0.119 | -0.233 | 0.345 | 0.52 | 0.401 | 0.584 (inactive) | -0.108 | -0.189 (inactive) | 0.405 (inactive) | -0.304 (inactive) | 0.294 (inactive) | -0.0623 | 0.727 (inactive) | -0.32 (inactive) | -0.119
7 | CO[C@H]1COC(=O)CC=C[C@H](C)[C@H](OC)COC(=O)[C@@H](C)NC(=O)CC=C[C@@H]1C | -0.0492 | -0.379 (inactive) | -0.727 (inactive) | 0.276 (inactive) | 0.314 (inactive) | -0.201 | -0.179 | 2.9 | 1.82 | 2.06 | -0.619 (inactive) | -0.0939 | -0.89 (inactive) | -1.35 (inactive) | -0.14 (inactive) | -1.92 (inactive) | -0.365 | -0.677 (inactive) | 0.557 (inactive) | 0.197
8 | CCc1cc2c(nc1CC)CCN(CCC(C)=NOCC[C@@H]1C=C[C@H](OC(C)=O)[C@@H](COC(C)=O)O1)C2 | 0.257 | 0.0095 (inactive) | -0.0152 (inactive) | 3.88 (inactive) | 0.329 (inactive) | 1.78 | 0.127 | 2.66 | 1.66 | 1.32 | -0.842 (inactive) | 0.245 | 1.86 (inactive) | 0.724 (inactive) | 0.77 (inactive) | 0.269 (inactive) | -1.04 | -0.572 (inactive) | 0.615 (inactive) | 1.65
9 | CC(C)[C@H](NC(=O)OC(C)(C)C)[C@@H](O)CC(=O)C(C)(C)C | -0.103 | 0.207 (inactive) | -1.09 (inactive) | -0.795 (inactive) | -0.422 (inactive) | 0.247 | -0.148 | 0.322 | 0.0647 | 0.473 | 0.14 (inactive) | -0.267 | -0.0522 (inactive) | 0.0094 (inactive) | 0.155 (inactive) | 0.126 (inactive) | 0.372 | 2.2 (inactive) | 0.34 (inactive) | 0.195
